# Experimental data taken from PubChem BioAssay (NCI).
# This is part of a sample that, as a whole, favours compounds with a hit. Of some 83,000 tested, about 20% had one in any assay.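 Note: values are percent growth. 100 is the growth of untreated cells, values between 100 and 0 indicate rising inhibition; between -100 and 0 indicates cell death.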 Active and inactive are the calls of the source. Rule for the calls: active = growth percent below 10; inactive = the rest.
# System: MDA-MB-231 breast
# Experiment: NCI-60 one-dose screen, 48 h (100 = growth as untreated, 0 = no growth, -100 = all killed)
# Settings: 10 µM unless noted
row,Structure (SMILES),growth
1,Nc1ccc(S(=O)(=O)O)c2ccc(N=Nc3ccc(N=Nc4ccc(S(=O)(=O)O)cc4)c4ccccc34)c(O)c12,94.7% (inactive)
2,CSc1ccc(-c2n[nH]nc2-c2cc3ccccc3s2)cc1,41.5% (inactive)
3,COc1ccc(C(=O)COc2ccc(/C=C3\COc4ccc(OC)cc4C3=O)cc2)cc1,106% (inactive)
4,COc1cc(C=Nc2oc(-c3ccccc3)c(-c3ccccc3)c2C#N)cc(CN2CCCCC2)c1O,106% (inactive)
5,O=C1CC[C@H](c2ccc(O)c3c2C(=O)[C@@H]2O[C@@H]2C3=O)c2cccc(O)c21,43.5% (inactive)
6,C#CC(F)(F)[C@]1(O)CC[C@H]2[C@@H]3CCC4=CC(=O)CCC4=C3[C@@H](c3ccc(C(C)=O)cc3)C[C@@]21C,60.6% (inactive)
7,O=C(Cc1ccccc1Nc1c(Cl)cccc1Cl)NN1C(=O)/C(=C/c2ccc(Br)cc2)SC1=S,103% (inactive)
8,Cc1nn(-c2cc(=O)[nH]c3ccccc23)c(N)c1C#N,103% (inactive)
9,CCn1c(Cc2ccccc2Nc2c(Cl)cccc2Cl)nnc1SCC(=O)NN1C(=O)/C(=C/c2cc(OC)c(O)c(OC)c2)SC1=S,60.9% (inactive)
10,Cc1cc(C)nc(SC2=C(Nc3cc(Cl)ccc3O)C(=O)N(Cc3ccccc3)C2=O)n1,64.5% [30 µM] (inactive)
11,CCN(CC)c1ccc(/C=N\NC(=O)/C=C/C=C/c2ccc3c(c2)OCO3)c(O)c1,43.2% (inactive)
12,N#Cc1cnn(-c2nc3c(Cl)cccc3s2)c1N,60.6% (inactive)
13,COc1ccc(S(=O)(=O)N2CC3(COC3)C2)cc1NC(=O)c1[nH]c(C)c2c1CCCCC2=O,47.1% (inactive)
14,Cn1cc(C(=O)c2nc(-c3c[nH]c4ccc(F)cc34)no2)c2cc(F)ccc21,108% (inactive)
15,O=C1C=C(OCC=C(Cl)Cl)C(=O)c2ccccc21,84.7% (inactive)
16,Cc1cc(C)nc(SC2=C(Nc3cccc(Cl)c3)C(=O)N(Cc3ccccc3)C2=O)n1,61.2% [30 µM] (inactive)
17,O=c1cc(CSc2nnc(-c3ccc(F)cc3)o2)c2ccc3ccccc3c2o1,87.2% (inactive)
18,CCCn1c(=O)[nH]c(N)c([C@H]2c3ccccc3Oc3[nH]c(=O)n(CCC)c(=O)c32)c1=O,81.8% (inactive)
19,O=C(CCN1C(=O)/C(=C/c2ccc(Cl)cc2)SC1=S)NCCCN1CCOCC1,100% (inactive)
20,Cc1nc2ccccc2n1C(=O)C[C@@H]1NC(=S)NC1=O,95.8% (inactive)

row,Structure (SMILES),growth
1,O=C(N=Nc1c(O)[nH]c2ccc(Br)cc12)c1cc(-c2ccccc2)on1,100% (inactive)
2,C=C(C)C(=O)Nc1ccc(NC(C)C)cc1,123% (inactive)
3,CC(O)CN1CC(O)=C(c2nc3ccccc3s2)C1=N (centres undefined),108% (inactive)
4,O=c1c2c3c(sc2nc(N/N=C/c2cn(-c4ccccc4)nc2-c2ccc(Cl)cc2)n1Cc1ccccc1)CCCC3,113% (inactive)
5,COc1cccc(-c2nn(C(C)(C)C)cc2-c2ccnc(NCCCNS(=O)(=O)c3ccc(C)cc3)c2)c1,112% (inactive)
6,CSc1nc(Nc2cccc(NC(=O)CCl)c2)c(C#N)c(-c2cccc([N+](=O)[O-])c2)n1,68.4% (inactive)
7,CSc1nc(Nc2cccc(NC(=O)/C(C#N)=C/c3c(Cl)cccc3Cl)c2)c(C#N)c(-c2cccc([N+](=O)[O-])c2)n1,52.5% (inactive)
8,COc1ccc(-c2nc3ccc(-c4nc5ccc(N6CCN(c7ccccc7)CC6)cc5[nH]4)cc3[nH]2)cc1OC,-22% (active)
9,COc1ccc(CCNc2nc3c(c(=O)n(Cc4ccc(Br)cc4)c(=O)n3C)n2C)cc1OC,81.9% (inactive)
10,C=CCSSc1ncnc2c1ncn2C1OC(CO)C(O)C1O (centres undefined),48.1% (inactive)
11,Cc1ccc(NC(=O)C2CCC(CN3CCN(C)CC3)CC2)cc1Nc1nccc(-c2cccnc2)n1 (centres undefined),101% (inactive)
12,COc1cc(/C=C/c2cc(O)c3cc(C(C)=O)c(=O)oc3c2)cc2c1O[C@]1(C)CC[C@@H](O)C(C)(C)[C@H]1C2,64.4% (inactive)
13,C=CC(=O)Nc1cccc(Nc2nc(SC)nc(-c3cccc([N+](=O)[O-])c3)c2C#N)c1,52.2% (inactive)
14,N#C/C(=C\c1ccc(-c2cc(C(F)(F)F)ccc2Cl)o1)c1nc(-c2ccco2)cs1,93.1% (inactive)
15,COCCNc1ccc2c3c(cccc13)C(=O)N(CCN(C)C)C2=O,46.6% (inactive)
16,C=CC(=O)Nc1cccc(-c2nc(SC)nc(NCc3ccccc3)c2C#N)c1,62.4% (inactive)
17,COC(=O)c1cccc(NC(=O)c2ccc(-c3cccc(N)c3)o2)c1,99.4% (inactive)
18,N#Cc1c(-c2ccc(Cl)cc2)nc(N=Nc2c(O)[nH]c3ccc(Cl)cc23)nc1N1CCOCC1,82.9% (inactive)
19,N#CN1CCC[C@H]1C(=O)N1CCc2c(-c3[nH]nc4ncccc34)cccc21,3% (active)
